This passage reports binding signal results from publication PMC7862700, “An all-to-all approach to the identification of sequence-specific readers for epigenetic DNA modifications on cytosine”.

Common to all, as to assay: DAPPL (digital affinity profiling via proximity ligation, sequencing); 10 mM Tris-HCl pH 7.5, 50 mM NaCl, 1 mM DTT, 4% glycerol, room temperature, 30 min; GST-TFs on glutathione beads, 16-mer random dsDNA library, 0.1% formaldehyde crosslink after washing; high values mean tight binding
What all share (conditions): protein: recombinant; tags: N-terminal GST; dsDNA, one strand shown

In one test the target is T1, ELK1 (Homo sapiens, UniProt P19419 1-428).
T1 sequence: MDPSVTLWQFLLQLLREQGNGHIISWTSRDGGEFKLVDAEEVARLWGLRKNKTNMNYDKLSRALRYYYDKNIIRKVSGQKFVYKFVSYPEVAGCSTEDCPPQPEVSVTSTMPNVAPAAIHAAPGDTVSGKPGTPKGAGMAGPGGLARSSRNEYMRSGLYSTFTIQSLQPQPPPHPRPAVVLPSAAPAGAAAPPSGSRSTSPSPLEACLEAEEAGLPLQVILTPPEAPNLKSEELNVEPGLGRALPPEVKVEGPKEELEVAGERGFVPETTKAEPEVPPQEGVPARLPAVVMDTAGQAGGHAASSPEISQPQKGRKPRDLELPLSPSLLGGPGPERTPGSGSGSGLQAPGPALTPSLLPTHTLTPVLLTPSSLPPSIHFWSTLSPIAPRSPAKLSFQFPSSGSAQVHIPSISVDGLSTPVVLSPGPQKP
In outline: (§1)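 Binding signal is given per hexamer as its read frequency for a factor divided by its frequency in the tag-only sample. GST-fused human transcription factors were expressed in yeast, captured on glutathione beads, barcoded with DNA and pooled with that sample, then incubated with 200 nmole of a 16-mer random double-stranded DNA library in Tris/NaCl/DTT/glycerol buffer for 30 min at room temperature. The pools were then washed, crosslinked, proximity-ligated, amplified by PCR and sequenced on an Illumina NextSeq500.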

For a further test, the target named is ELF1 (Homo sapiens, UniProt P32519 1-619). The method in brief: as §1
The target in another test is T2, ELK3 (Homo sapiens, UniProt P41970 1-407).
T2 sequence: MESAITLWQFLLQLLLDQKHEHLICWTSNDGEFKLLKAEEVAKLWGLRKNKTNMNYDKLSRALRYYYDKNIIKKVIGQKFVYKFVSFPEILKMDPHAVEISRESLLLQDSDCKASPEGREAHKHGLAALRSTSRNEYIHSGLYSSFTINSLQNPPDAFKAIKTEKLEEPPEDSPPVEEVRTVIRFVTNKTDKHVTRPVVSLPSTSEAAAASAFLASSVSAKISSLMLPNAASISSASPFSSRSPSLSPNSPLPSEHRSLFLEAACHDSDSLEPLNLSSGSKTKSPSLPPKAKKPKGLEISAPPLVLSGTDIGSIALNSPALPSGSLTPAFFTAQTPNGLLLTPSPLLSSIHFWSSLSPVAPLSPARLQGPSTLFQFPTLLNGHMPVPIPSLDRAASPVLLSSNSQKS
The method in brief: as §1

The target in a further test is T3, FEV (Homo sapiens, UniProt Q99581 1-238).
T3 sequence: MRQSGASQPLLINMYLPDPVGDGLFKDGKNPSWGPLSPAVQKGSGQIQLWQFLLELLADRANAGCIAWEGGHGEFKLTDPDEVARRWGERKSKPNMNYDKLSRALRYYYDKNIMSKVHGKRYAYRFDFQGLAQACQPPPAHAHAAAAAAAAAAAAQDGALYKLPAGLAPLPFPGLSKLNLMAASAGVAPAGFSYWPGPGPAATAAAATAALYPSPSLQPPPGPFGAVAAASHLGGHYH
In outline: as §1

Another test deals with T4, SPIC (Homo sapiens, UniProt Q8N5J4 1-248).
T4 sequence: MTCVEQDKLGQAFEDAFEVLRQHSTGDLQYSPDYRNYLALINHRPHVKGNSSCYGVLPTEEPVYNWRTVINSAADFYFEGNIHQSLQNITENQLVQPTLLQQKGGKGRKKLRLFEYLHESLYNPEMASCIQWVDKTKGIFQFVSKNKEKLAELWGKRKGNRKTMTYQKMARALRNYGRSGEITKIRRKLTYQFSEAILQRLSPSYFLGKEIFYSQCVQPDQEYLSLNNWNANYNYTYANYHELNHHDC
The method in brief:
as §1

A further test has as its target T5, ELF3 (Homo sapiens, UniProt P78545 1-371).
T5 sequence: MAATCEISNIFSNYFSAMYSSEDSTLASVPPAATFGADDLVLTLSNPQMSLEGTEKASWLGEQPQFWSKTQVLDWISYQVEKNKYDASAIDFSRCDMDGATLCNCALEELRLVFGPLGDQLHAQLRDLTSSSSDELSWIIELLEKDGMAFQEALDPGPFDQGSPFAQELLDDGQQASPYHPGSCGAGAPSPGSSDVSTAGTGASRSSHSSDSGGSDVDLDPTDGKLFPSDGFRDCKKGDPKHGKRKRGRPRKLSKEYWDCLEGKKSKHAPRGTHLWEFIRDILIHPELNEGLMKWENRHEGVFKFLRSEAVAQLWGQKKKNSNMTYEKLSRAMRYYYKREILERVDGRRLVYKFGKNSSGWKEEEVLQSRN
The method in brief:
as §1

For the next test, the target named is T6, ETV3L (Homo sapiens, UniProt Q6ZN32 1-361).
T6 sequence: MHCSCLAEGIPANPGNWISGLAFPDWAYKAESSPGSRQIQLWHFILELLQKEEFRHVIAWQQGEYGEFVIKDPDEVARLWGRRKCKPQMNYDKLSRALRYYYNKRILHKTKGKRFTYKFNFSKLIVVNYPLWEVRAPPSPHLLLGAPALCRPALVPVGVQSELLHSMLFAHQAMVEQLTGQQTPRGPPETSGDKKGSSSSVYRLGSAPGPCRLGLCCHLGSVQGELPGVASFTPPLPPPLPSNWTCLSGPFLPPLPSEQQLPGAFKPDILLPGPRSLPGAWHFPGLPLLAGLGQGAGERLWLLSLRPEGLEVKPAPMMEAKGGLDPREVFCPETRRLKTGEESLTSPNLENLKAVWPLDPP
The method in brief:
as §1

For a further test, the target named is T7, ETV3 (Homo sapiens, UniProt P41162-2 1-143).
T7 sequence: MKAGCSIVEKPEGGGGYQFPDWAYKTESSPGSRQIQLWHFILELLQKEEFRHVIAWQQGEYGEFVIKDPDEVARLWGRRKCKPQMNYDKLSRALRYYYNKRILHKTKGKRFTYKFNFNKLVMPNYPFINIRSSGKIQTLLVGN
In outline: as §1

For another test, the target named is ETV6 (Homo sapiens, UniProt P41212 1-452). The method in brief:
as §1

The target in a further test is T8, GABPA (Homo sapiens, UniProt Q06546 1-454).
T8 sequence: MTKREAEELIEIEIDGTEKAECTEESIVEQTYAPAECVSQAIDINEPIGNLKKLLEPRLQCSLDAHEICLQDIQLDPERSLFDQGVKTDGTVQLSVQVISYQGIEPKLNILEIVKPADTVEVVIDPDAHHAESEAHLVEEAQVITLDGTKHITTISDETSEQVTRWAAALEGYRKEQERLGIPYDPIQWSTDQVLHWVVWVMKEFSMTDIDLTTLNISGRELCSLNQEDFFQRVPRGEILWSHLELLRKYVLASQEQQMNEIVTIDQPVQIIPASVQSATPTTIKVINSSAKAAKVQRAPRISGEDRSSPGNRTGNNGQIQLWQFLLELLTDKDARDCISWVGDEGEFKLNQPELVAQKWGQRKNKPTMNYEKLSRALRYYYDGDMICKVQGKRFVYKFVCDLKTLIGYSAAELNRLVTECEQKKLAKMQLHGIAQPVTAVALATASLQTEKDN
In outline:
as §1

A further test deals with T9, ELK4 (Homo sapiens, UniProt P28324-2 1-405).
T9 sequence: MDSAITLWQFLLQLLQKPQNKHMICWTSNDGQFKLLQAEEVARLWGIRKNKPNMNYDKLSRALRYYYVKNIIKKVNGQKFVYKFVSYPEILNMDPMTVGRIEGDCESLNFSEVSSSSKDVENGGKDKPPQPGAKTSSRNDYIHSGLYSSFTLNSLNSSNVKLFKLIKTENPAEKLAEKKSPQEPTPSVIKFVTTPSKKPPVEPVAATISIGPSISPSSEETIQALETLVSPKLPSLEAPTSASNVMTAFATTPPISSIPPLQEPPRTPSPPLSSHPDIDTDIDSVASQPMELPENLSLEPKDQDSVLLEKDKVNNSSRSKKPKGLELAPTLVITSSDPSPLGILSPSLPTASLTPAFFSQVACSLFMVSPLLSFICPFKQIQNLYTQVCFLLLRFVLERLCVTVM
The method in brief:
as §1

The target in another test is SPIB (Homo sapiens, UniProt Q01892 1-262). The method in brief:
as §1

A further test deals with ETV1 (Homo sapiens, UniProt P50549 1-477). In outline: as §1
For the next test, the target named is T10, ERF (Homo sapiens, UniProt P50548 1-548).
T10 sequence: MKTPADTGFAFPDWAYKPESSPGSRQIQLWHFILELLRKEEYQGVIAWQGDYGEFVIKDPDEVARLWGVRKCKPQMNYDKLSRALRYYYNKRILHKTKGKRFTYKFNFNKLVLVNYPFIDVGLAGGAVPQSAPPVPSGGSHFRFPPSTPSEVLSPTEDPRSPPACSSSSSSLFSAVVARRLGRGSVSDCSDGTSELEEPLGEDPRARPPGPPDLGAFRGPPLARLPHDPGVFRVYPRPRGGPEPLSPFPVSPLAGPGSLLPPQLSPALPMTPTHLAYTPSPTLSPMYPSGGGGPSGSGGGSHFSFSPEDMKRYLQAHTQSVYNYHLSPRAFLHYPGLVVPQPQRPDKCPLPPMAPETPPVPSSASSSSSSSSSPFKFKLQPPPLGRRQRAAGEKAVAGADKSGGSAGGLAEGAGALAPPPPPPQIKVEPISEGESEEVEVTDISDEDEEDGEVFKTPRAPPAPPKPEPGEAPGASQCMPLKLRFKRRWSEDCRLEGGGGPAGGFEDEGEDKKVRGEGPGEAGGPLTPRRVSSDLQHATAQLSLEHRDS
In outline:
as §1

The next test deals with T11, SPDEF (Homo sapiens, UniProt O95238 1-335).
T11 sequence: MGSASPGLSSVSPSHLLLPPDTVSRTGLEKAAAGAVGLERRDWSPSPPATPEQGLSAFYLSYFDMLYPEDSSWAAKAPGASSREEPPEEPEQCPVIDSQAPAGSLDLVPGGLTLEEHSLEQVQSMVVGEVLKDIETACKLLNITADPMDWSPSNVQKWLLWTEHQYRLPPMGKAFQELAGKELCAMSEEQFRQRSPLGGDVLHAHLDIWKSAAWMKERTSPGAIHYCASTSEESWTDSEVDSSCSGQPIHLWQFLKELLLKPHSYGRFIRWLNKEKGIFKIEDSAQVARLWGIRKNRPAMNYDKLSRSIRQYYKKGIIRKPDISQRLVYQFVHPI
In outline: as §1

A further test has as its target T12, ETV7 (Homo sapiens, UniProt Q9Y603 1-341).
T12 sequence: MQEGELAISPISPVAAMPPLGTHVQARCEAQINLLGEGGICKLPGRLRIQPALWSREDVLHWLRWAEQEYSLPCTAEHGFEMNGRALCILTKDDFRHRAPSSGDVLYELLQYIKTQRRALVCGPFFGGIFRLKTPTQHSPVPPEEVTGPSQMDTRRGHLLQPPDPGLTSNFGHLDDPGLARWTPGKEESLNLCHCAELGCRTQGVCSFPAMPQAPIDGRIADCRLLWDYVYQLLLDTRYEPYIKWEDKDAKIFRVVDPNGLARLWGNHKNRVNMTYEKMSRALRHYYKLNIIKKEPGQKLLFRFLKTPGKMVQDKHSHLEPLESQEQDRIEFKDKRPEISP
The method in brief: as §1

ELF1, sequence (P32519 whole entry): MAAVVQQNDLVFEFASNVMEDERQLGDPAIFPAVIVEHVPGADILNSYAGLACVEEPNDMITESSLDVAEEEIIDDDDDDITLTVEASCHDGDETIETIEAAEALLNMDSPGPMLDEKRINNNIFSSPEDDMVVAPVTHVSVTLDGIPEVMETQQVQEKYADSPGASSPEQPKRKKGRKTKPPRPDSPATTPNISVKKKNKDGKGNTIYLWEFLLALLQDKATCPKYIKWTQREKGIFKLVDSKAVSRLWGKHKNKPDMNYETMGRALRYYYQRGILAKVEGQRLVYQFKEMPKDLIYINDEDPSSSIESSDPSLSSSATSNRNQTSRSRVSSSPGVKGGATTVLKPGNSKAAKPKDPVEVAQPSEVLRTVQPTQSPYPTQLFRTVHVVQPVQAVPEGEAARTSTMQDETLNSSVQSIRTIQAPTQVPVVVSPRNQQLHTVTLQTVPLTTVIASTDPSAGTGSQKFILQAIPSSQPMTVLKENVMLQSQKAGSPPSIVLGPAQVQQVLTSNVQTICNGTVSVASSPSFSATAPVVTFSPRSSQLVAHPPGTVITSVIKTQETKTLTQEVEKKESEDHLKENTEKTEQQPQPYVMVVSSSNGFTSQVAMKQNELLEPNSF
ETV1, sequence (P50549 whole entry): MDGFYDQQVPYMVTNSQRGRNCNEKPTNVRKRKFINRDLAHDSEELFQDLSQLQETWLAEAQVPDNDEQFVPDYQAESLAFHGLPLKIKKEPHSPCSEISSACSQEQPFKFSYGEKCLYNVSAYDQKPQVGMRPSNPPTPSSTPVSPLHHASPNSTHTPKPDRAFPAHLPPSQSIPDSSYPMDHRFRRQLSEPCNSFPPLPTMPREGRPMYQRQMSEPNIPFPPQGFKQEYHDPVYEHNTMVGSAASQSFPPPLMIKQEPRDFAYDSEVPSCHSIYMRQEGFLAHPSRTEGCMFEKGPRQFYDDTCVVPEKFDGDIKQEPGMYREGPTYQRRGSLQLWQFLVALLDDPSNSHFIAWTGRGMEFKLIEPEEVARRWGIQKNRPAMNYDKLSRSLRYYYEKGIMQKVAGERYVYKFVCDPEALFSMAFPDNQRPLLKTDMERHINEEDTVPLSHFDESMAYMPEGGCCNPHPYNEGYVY
ETV6, sequence (P41212 whole entry): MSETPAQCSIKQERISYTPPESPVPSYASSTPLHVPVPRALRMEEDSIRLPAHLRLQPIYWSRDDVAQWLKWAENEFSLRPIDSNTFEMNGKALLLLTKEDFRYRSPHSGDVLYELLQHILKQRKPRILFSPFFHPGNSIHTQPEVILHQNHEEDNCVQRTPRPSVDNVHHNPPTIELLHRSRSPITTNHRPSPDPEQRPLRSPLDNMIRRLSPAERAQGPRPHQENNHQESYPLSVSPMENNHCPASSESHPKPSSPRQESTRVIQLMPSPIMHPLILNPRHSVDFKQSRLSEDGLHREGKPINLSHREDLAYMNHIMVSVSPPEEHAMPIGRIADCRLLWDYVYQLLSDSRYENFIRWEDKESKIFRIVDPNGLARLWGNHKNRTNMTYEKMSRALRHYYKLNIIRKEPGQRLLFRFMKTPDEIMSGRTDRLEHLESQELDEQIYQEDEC
SPIB, sequence (Q01892 whole entry): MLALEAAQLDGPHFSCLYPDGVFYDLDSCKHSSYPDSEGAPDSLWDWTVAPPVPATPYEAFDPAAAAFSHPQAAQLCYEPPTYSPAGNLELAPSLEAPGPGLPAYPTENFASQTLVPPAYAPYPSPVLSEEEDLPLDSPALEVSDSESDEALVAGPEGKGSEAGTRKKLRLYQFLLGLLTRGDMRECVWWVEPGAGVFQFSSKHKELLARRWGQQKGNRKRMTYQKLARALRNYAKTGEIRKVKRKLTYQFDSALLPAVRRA

On to GGTTAC, for which the binding signal with ELK1 is 1.05 fold enrichment (6-mer frequency, TF over GST control); with ELF1, 1.01 fold enrichment (6-mer frequency, TF over GST control); in the test with ELK3, 1.04 fold enrichment (6-mer frequency, TF over GST control); with FEV, 1 fold enrichment (6-mer frequency, TF over GST control); with SPIC, 1.05 fold enrichment (6-mer frequency, TF over GST control); with ELF3 it was 1.07 fold enrichment (6-mer frequency, TF over GST control). The binding signal with ETV3L is 1.01 fold enrichment (6-mer frequency, TF over GST control); in the test with ETV3, 1.01 fold enrichment (6-mer frequency, TF over GST control); in the test with ETV6 it was 1.02 fold enrichment (6-mer frequency, TF over GST control).
Turning to TGGCGC, the binding signal with GABPA was 1.02 fold enrichment (6-mer frequency, TF over GST control); with SPIC it was 1.1 fold enrichment (6-mer frequency, TF over GST control); with ELK4, 1.06 fold enrichment (6-mer frequency, TF over GST control).
On to CCACGT, for which the binding signal was 1.09 fold enrichment (6-mer frequency, TF over GST control) with GABPA; 1.04 fold enrichment (6-mer frequency, TF over GST control) with ELF1; 1.03 fold enrichment (6-mer frequency, TF over GST control) with SPIB; 1.05 fold enrichment (6-mer frequency, TF over GST control) in the test with ELK3; 1.09 fold enrichment (6-mer frequency, TF over GST control) with SPIC; 1.01 fold enrichment (6-mer frequency, TF over GST control) with ELK4. Also, the binding signal in the test with ETV1 was 1.01 fold enrichment (6-mer frequency, TF over GST control); with ERF, 1.07 fold enrichment (6-mer frequency, TF over GST control); with ETV3L it was 1.04 fold enrichment (6-mer frequency, TF over GST control); with SPDEF, 1.02 fold enrichment (6-mer frequency, TF over GST control); with ETV7 it was 1.06 fold enrichment (6-mer frequency, TF over GST control).
